# From PubChem BioAssay (NCI)
# The panel holds about 83,000 compounds, 20% with a hit somewhere; the sample as a whole holds those more often.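 Note: values are percent growth. 100 is the growth of untreated cells, values between 100 and 0 indicate rising inhibition; between -100 and 0 indicates cell death.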 Values without a mark were called inactive. The source made the active and inactive calls. Rule for the calls: active = growth percent below 10; inactive = the rest.
# Assays:
# Test in all cases: NCI-60 one-dose screen, 48 h (100 = growth as untreated, 0 = no growth, -100 = all killed)
# Conditions in all cases: 10 µM unless noted
# [1] = test system: NCI-H23 lung
# [2] = test system: NCI-H226 lung
# [3] = test system: NCI-H322M lung
# [4] = test system: HOP-62 NSCLC
# [5] = test system: NCI-H460 lung
# [6] = test system: 786-0 renal
# [7] = test system: MDA-MB-231 breast
# [8] = test system: SF-268 CNS
# [9] = test system: M14 melanoma
# [10] = test system: PC-3 prostate
# [11] = test system: UACC-62 melanoma
# [12] = test system: SK-MEL-28 melanoma
# [13] = test system: SN12C renal
# [14] = test system: UO-31 renal
# [15] = test system: OVCAR-5 ovarian
# [16] = test system: NCI/ADR-RES ovarian
# [17] = test system: MDA-MB-435 melanoma
# [18] = test system: SW-620 colon
# [19] = test system: HCT-116 colon
# [20] = test system: KM12 colon
SMILES,growth [1],growth [2],growth [3],growth [4],growth [5],growth [6],growth [7],growth [8],growth [9],growth [10],growth [11],growth [12],growth [13],growth [14],growth [15],growth [16],growth [17],growth [18],growth [19],growth [20]
ClCCN(CCCl)c1nc(Cl)c(C2CC(c3ccc(Cl)cc3)=NN2c2cc(Cl)cc(Cl)c2)s1 (stereo not given),94.1%,99.9%,102%,98.4%,101%,103%,107%,102%,95.8%,93.6%,82.7%,121%,92%,91.3%,108%,114%,103%,99.2%,85.8%,108%
COc1ccc(OC)c(/C=C(/C)[N+](=O)[O-])c1,53.8%,94.3%,98%,38.9%,33.1%,90.9%,68.4%,65.3%,47%,52.6%,63.4%,74.7%,32.3%,-46.3% (active),108%,81.1%,23.1%,-77% (active),-91.4% (active),26.5%
[Br][Pb]([c]1ccccc1)([c]1ccccc1)[c]1ccccc1,-88.8% (active),-44.6% (active),-100% (active),-97.7% (active),-100% (active),-96.3% (active),-92.2% (active),-95.1% (active),-100% (active),-80.6% (active),-92.2% (active),-100% (active),-83.7% (active),-99.8% (active),-93.1% (active),-71.6% (active),-98.6% (active),-95.3% (active),-100% (active),-99.4% (active)
Cc1ccc(C(=O)C2CN(C)CCC2(O)c2ccc(C)cc2)cc1 (stereo not given),103%,113%,113%,140%,111%,113%,116%,110%,113%,108%,117%,113%,107%,99.6%,122%,103%,106%,105%,107%,109%
O=S(=O)(F)c1ncnc2nc[nH]c12,95.5%,89.6%,97.9%,86.5%,103%,97.6%,93.9%,70%,100%,93.7%,89.8%,97%,91.8%,66.9%,90.7%,93.8%,100%,95.4%,100%,81.8%
